# Source: PubChem (National Center for Advancing Translational Sciences (NCATS))
# An excerpt weighted towards active compounds, which were near 19% of everything screened.
# CHX counter – counter-screen for Shiga toxin inhibitors: cycloheximide protein synthesis inhibition | cell reporter, cycloheximide protein synthesis inhibition counterscreen | max response, % | 300,000 tested, 12% active; in the data active = max response mostly above about 13%, no sharp cut-off; inactive = mostly below about 14%; note: read at 38.3 µM for the half of the compounds with a filed dose; 0% is about no effect
# Pf growth 96h – P. falciparum growth inhibition at 96 hours; Potency, µM (series often up to 28.7 µM), inactives show top-dose activity change, negative = inhibition, actives largely listed as inhibitors; 320,000 tested, 6.9% active; P. falciparum luciferase reporter growth, 96 h; note: potency is the fitted concentration of half-maximal effect; % is set by controls: 0 for no effect and ±100 for the full control effect
#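 Parasite growth measured via integrated firefly luciferase reporter in P. falciparum. Infected erythrocytes at 2% hematocrit, 0.05% parasitemia final were treated 96 hours at 37 C under 5% CO2, and luminescence was read.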
# AMA1 RON2 block – AMA1-RON2 (P. falciparum) interaction inhibition; AID 720542; 360,000 tested, 0.2% active; AlphaScreen AMA1-biotinylated RON2 peptide binding; Potency, µM (top dose mostly 58.2 µM), without a hit: at the highest dose activity change, negative = inhibition, hits mostly inhibitors;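 note: potency is the fitted concentration of half-maximal effect; 0% = vehicle wells and -100% = peptide control; nearly all actives have a fitted effect of over 45% in size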
#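 AMA1 (3D7) with his tag at 25 nM final met compounds first, then biotinylated RON2 peptide at 25 nM; detection used donor plus acceptor beads, 10 µg/mL apiece, read by AlphaScreen after 30 min at room temperature.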
# SARS PLpro yeast – SARS-CoV PLP inhibition in yeast; 330,000 tested, 0.19% active; AID 485353; Potency, µM (top dose mostly 32.9 µM), for inactives: top-dose activity, positive = growth rescue, actives largely listed as activators; S. cerevisiae expressing SARS-CoV PLpro, growth rescue; calls by dose curve; note: potency is the fitted concentration of half-maximal effect; 0% is about no effect; nearly all actives have a fitted effect of over 55% in size
# Pf growth 48h – P. falciparum growth inhibition at 48 hours (one generation); P. falciparum luciferase growth in erythrocytes, 48 h; Potency, µM (titrated, usually from 28.7 µM), without a hit: top-dose activity change, negative = inhibition, usual class: inhibitors; 310,000 tested, 5.9% active; AID 504832; note: potency is the fitted concentration of half-maximal effect; % is set by controls: 0 for no effect and ±100 for the full control effect
#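 Read-out is firefly luciferase luminescence from an integrated reporter in P. falciparum, so falling signal marks reduced parasite growth. Infected erythrocytes were at 2% hematocrit and 0.1% parasitemia (final) in Albumax-supplemented RPMI 1640.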
# Shiga toxin inh – blocks Shiga toxin action in Vero cells; Vero cells, Shiga toxin protein synthesis inhibition reporter; inhibition, % at 38.7 µM; 290,000 tested, 9.2% active; in the data active = inhibition mostly above about 28%, no sharp cut-off; inactive = mostly below about 43%; note: 0% is about no effect
# * = called active by the depositor; ? = inconclusive; · = no result given; + = active, no number; [ ] = another dose, or the depositor's remark. Unless noted, calls come from the whole dose curve; as a rule, active = well fitted curve in the direction sought with a large enough effect; inconclusive = small, poorly fitted or top-dose-only effect, or another doubt; inactive = no such curve, though single readings can be large; an effect the other way counts as inactive or inconclusive.
SMILES,CHX counter,Pf growth 96h,AMA1 RON2 block,SARS PLpro yeast,Pf growth 48h,Shiga toxin inh
CSC1=NCCN1S(=O)(=O)c1ccccc1,4,0%,4%,0%,46%,0
CCc1ccccc1N1C(=O)CN(Cc2cc(OC)c(OC)c(OC)c2)C1=S,-4,?,-6%,-3%,5.2µM*,-7
O=C(NNc1ccnc2cc(Cl)ccc12)C1CCCCC1,2,1µM*,4%,3%,1.7µM*,18
Nc1nc(NC(=O)c2ccco2)nn1-c1ccccc1,35*,20%,15%,3%,56%,79*
COC(=O)C1=C(C)N(Cc2ccccc2)C(=NCCCCO)N[C@H]1CCc1ccccc1,-3,3.7µM*,-1%,1%,?,-3
CN(C)C1=NP(N(C)C)(N(C)C)=NC(c2ccccc2)=N1,-1,1.7µM*,28%,7%,0%,-12
Cc1ccc(Cn2ccc(NC(=O)c3cc(C)on3)n2)cc1,29*,·,-9%,3%,·,52
CC(=O)c1ccc(N2CCN(C(=O)c3noc4c3CSc3ccccc3-4)CC2)cc1,17*,0%,3%,8%,30%,13
O=C(COc1ccc(-c2nnc(N3CCCCC3)c3ccccc23)cc1)N1CCCCC1,-3,8.3µM*,0%,-1%,12µM*,-6
Cc1cccc(C2Nc3cccc4cccc(c34)N2)c1,-1,7%,-3%,1%,4.7µM*,-7
Cc1ccc(SCCN2CCN(C)CC2)cc1,1,?,-3%,-4%,5%,-7
CCOC(=O)c1c(C)[nH]c(C(=O)OCC(=O)NC2CCS(=O)(=O)C2)c1C (stereo not drawn),-4,21%,-11%,-2%,4%,-9
O=C(NNC(=O)c1cccc(C(F)(F)F)c1)c1ccc(-n2cnnn2)cc1,·,·,65%,0%,·,·
COc1ccc(CNC(=O)C[C@H]2C[C@H](C(=O)N3CCCCC3)[C@@]3(CCc4ccccc4)c4[nH]c5ccc(Cl)cc5c4CCN3C2=O)cc1OC,·,·,-2%,16%,·,·
Cc1ccc2nc(Nc3ncc4c(n3)CCCC4=O)nc(C)c2c1,-3,?,·,7%,14%,6
CCc1nnc(NC(=O)CCC(=O)N2CCC(Cc3ccccc3)CC2)s1,-1,10µM*,9%,1%,-30%,6
CCc1ccc(S(=O)(=O)N2CCN(C(=O)c3cccnc3)CC2)cc1,-3,-16%,-1%,-1%,10%,·
CCOC(=O)Nc1sc2c(c1C(=O)OCC)CCC2,5,·,9%,-1%,·,-17
Nc1ccc2c(c1)oc1ccccc12,27*,47%,-11%,3%,42%,50*
O=C(c1cc(COc2cccc(C(F)(F)F)c2)on1)N1CCc2ccccc2C1,·,·,0%,·,·,·
CCc1cc(=S)n2c([nH]c3ccccc32)c1C#N,9,8%,91%,-11%,12%,52*
CCN(CC)CCCN(C(=O)c1cccs1)c1nc(-c2ccc(OC)cc2)cs1,9,-28%,-26%,-2%,13µM*,-5
CCN1C(=NCCc2c[nH]c3ccccc23)N[C@@H](c2ccccc2)C(C(=O)OC)=C1C,2,1%,·,14%,13µM*,-3
Cc1onc(-c2c(F)cccc2Cl)c1C(=O)Nc1nccs1,1,-18%,50%,0%,-12%,-8
O=C(Nc1nc(-c2ccc([N+](=O)[O-])cc2)cs1)c1c(F)cccc1F,-2,0%,6%,0%,-18%[1.15 µM],31
SMILES,CHX counter,Pf growth 96h,AMA1 RON2 block,SARS PLpro yeast,Pf growth 48h,Shiga toxin inh
COc1cccc(C(=O)N2CCN(C(=O)COc3ccc4ccccc4c3)CC2)c1,1,-5%,8%,1%,-1%,14
COc1ccc(NC(C)=O)cc1S(=O)(=O)Nc1ccccc1C(=O)NCCc1ccccc1,44*,100%,16%,1%,78%,89*
Cc1nc2c(sc3nc4c(cc32)COC(C)(C)C4)c(=O)o1,5,?,9%,3%,?,-3
COc1ccc(COc2cc(-c3cccc(OC)c3)nc3ccc(NC(=O)c4ccc(OC)cc4)cc23)cc1,-1,4.7µM*,-2%,4%,13µM*,-11
O=C(C1CCN(S(=O)(=O)c2cccnc2)CC1)N1CCN(c2ccccc2Cl)CC1,26*,-10%,-1%,·,?,29
Cc1ccccc1CN1CCNCC1,2,7%,1%,1%,14%,-1
Cc1c(N=Cc2cccs2)c(=O)n(-c2ccccc2)n1C,8,16%,7%,2%,·,10
CC1=CC(=C(c2ccc(N)cc2)c2ccc(N)cc2)C=CC1=N,·,1.1µM*,·,·,2.4µM*,·
COc1ccc2c(c1)c1nc3n(c(=O)c1n2CC(=O)Nc1ccccc1)CCCS3,-3,45%,3%,-1%,-5%,-6
Oc1ccccc1-c1nnc2n1CCCCC2,-3,-14%,24%,0%,0%,-11
COc1cc(NC(=O)CN2CCC(C)CC2)c(C)cc1[N+](=O)[O-],9,10%,8%,22%,-13%,+
CC(CN1CCCC1)OC(=O)COc1ccccc1 (stereo not drawn),-3,·,7%,?,-6%,-18
Cc1ccccc1NC(=O)N1CCCC(c2nc(-c3ccc(F)cc3)no2)C1 (stereo not drawn),24*,·,-3%,8%,31%,110*
O=C(CSc1nnnn1-c1ccc(Cl)cc1)NC1CCS(=O)(=O)C1 (stereo not drawn),·,·,-7%,-3%,·,·
CCOc1ccc(NC(=S)NC23CC4CC(CC(C4)C2)C3)cc1,1,21%,0%,-4%,10µM*,7
CC(=O)Nc1ccc(NC(=O)c2ccc(Cl)c(S(=O)(=O)N3CCc4ccccc43)c2)cc1,·,·,39%,·,·,·
COc1ccc(CN2CCN(C(=O)CCC(=O)Nc3nnc(C(F)(F)F)s3)CC2)cc1F,4,?,-6%,-6%,-9%,-11
COc1cc(C)cc(C(=O)C=Cc2ccccc2)c1O,·,·,-27%,·,·,·
O=C(Nc1nc2ccccc2s1)C1CCCO1 (stereo not drawn),47*,314%,-6%,-5%,·,89*
CNC(=O)[C@H](C)[C@@H]1C[C@@]1(C)[C@@H](NC(=O)OCc1ccccc1)c1ccccc1,-1,?,-9%,-8%,13µM*,-2
